Test results taken from ChEMBL document CHEMBL4808148, “HDAC6 screening dataset using tau-based substrate in an enzymatic assay yields selective inhibitors and activators” (2021).
About 150 (2.7%) of roughly 5,600 compounds showed an effect of 50% or more. The full list was thinned out, with strong results kept by preference.

Target: T1, Protein deacetylase HDAC6 (Homo sapiens) (UniProt Q9UBN7)
T1 sequence (whole entry): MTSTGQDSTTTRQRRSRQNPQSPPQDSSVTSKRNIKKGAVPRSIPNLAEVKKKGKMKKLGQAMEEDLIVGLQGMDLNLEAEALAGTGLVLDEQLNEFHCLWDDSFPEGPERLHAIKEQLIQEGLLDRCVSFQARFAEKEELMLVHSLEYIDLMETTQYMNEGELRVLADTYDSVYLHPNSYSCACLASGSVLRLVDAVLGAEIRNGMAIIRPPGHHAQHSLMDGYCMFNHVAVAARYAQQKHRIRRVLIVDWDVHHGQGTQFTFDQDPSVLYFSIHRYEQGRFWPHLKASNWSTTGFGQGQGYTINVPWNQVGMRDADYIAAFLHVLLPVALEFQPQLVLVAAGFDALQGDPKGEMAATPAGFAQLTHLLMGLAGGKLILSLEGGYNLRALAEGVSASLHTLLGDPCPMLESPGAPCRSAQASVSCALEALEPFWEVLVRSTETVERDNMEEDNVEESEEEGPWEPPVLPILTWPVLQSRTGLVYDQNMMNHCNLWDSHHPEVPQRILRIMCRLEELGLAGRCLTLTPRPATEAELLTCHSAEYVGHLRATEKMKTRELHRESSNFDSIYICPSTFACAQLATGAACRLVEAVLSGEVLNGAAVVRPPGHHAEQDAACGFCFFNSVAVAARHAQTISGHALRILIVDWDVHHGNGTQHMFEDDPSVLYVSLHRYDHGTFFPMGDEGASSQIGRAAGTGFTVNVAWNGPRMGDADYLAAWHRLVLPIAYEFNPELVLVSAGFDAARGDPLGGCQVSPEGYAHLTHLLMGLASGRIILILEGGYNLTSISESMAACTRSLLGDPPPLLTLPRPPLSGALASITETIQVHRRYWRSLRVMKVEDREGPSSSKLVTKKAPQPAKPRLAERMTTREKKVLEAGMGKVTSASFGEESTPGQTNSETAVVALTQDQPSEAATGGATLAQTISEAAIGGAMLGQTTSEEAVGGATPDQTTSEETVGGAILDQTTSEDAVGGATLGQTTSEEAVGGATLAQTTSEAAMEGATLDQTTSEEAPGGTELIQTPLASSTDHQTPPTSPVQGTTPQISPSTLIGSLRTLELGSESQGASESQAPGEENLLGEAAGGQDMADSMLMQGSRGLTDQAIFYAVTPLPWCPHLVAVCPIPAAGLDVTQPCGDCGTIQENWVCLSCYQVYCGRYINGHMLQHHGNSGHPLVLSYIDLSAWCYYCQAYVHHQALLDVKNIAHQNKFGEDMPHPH
Conditions: at 10 µM

Compared with `Fc1ccc(-c2cncc(CN3CCN(c4cccc5c4OCCO5)CC3)c2)cc1`, `O=C(O)CCn1c2c(c3ccccc31)C[C@H](NS(=O)(=O)c1ccc(F)cc1)CC2` is lower in inhibition: 2% for the first, 0.51% for the second.

Compared with `COC[C@@H](c1ccc(C(F)(F)F)cc1)N1CCN(C2(C)CCN(C(=O)c3c(C)ncnc3C)CC2)C[C@@H]1C`, `CC#C[C@@H](CC(=O)O)c1ccc(OCc2cccc(-c3ccc(C(F)(F)F)cc3)c2)cc1` is lower in inhibition: 6.58% for the first, 5.76% for the second.

First: O=C(c1ccc(/C=C/c2n[nH]c3ccccc23)cc1)N1CCNCC1
Second: CN1CCc2c(c3ccccc3n2Cc2ccc(C(=O)NO)cc2)C1
The inhibition of the first is higher: 98% for the first, 97% for the second.

Compared with `Nc1ccc(/N=N/c2ccccc2)c(N)n1`, `Nc1c2ccccc2nc2ccccc12` is lower in inhibition: 78.3% for the first, 4.21% for the second.

First: Cc1ccc2c(c1)c1c(n2CCc2ccc(C)nc2)CCN(C)C1
Second: COc1ccc(C(=O)c2ccc(C)cc2)c(O)c1
The inhibition of the first is lower: 0.41% for the first, 5.59% for the second.

Compared with `N#Cc1c(N)nc(SCc2ncc[nH]2)c(C#N)c1-c1ccc(O)cc1`, `O=c1c(-c2ccc(O)cc2)coc2cc(O)cc(O)c12` is higher in inhibition: 4.89% for the first, 57.9% for the second.

Going from `CSc1ccc(C(=O)N[C@@H]2CCCC[C@@H]2NC(=O)CNC(=O)c2cc(C(F)(F)F)ccc2NC(=O)NC(C)C)cc1` to `O=C(O)c1ccc(CN2CCC(CN[C@@H]3C[C@H]3c3ccccc3)CC2)cc1`, the inhibition rises from -5.32% to 8.19%.

Going from `Cc1ccc(S(=O)(=O)Nc2nc3ccccc3nc2Nc2ccc3nsnc3c2)cc1` to `O=C(Nc1ccc(O)cc1)c1ccccc1O`, the inhibition rises from 1.65% to 44.6%.

Going from `COc1cc2ncnc(Nc3cccc(Br)c3)c2cc1OC` to `C#Cc1cccc(Nc2ncnc3cc(OCCOC)c(OCCOC)cc23)c1`, the inhibition rises from -6.11% to 1.06%.

Compared with `C#Cc1cccc(Nc2ncnc3cc(OC)c(OCCCCCCC(=O)NO)cc23)c1`, `COc1cc2c(NC3CCN(C)CC3)nc(N3CCCN(C)CC3)nc2cc1OCCOCCN(C)C` is lower in inhibition: 94.6% for the first, 4.62% for the second.

Compared with `O=C(NCCO)c1cc(C(=O)NCCO)cc(C(=O)NCCO)c1`, `O=C(N/N=C/c1ccccc1O)c1ccccc1O` is higher in inhibition: -2.63% for the first, 77.3% for the second.

Going from `CCc1nn(CCO)c(CC)c1Oc1cc(C#N)cc(C#N)c1` to `COc1ccc(-c2coc3cc(O)cc(O)c3c2=O)cc1`, the inhibition rises from -5.93% to 63.1%.

First: O=C1Nc2ccccc2/C1=C1/Nc2ccccc2/C1=N\O
Second: O=C(N/N=C/c1ccc(O)c(O)c1)c1cc2ccccc2cc1O
The inhibition of the first is higher: 36.4% for the first, 32.8% for the second.

First: N[C@@H](CCC(=O)O)C(=O)O
Second: O=c1c(O[C@@H]2O[C@H](CO)[C@H](O)[C@H](O)[C@H]2O)c(-c2ccc(O)c(O)c2)oc2cc(O)cc(O)c12
The inhibition of the first is lower: -3.62% for the first, 11.7% for the second.

Compared with `O=c1c(O)c(-c2ccc(O)cc2O)oc2cc(O)cc(O)c12`, `COc1ccc(-c2oc3c(CC=C(C)C)c(O)cc(O)c3c(=O)c2O)cc1` is higher in inhibition: 2.84% for the first, 6.17% for the second.
